Test results as given in PubChem BioAssay (Tox21).
Records with an inconclusive call do not appear. Active and inactive are the calls of the source. Calls follow the shape of the dose curve; as a rule, active = well fitted cell-killing curve with a large enough effect in the repeat runs; inconclusive = weak or mixed curves, or effect the other way; inactive = flat fitted curve, though single readings scatter.

Assay: qHTS assay to identify small molecule agonists of the estrogen receptor beta (ER-beta) signaling pathway - cell viability counter screen (AID 1259380); also: nearly all actives have a fitted effect of over 30% in size
Details: ER-beta-bla HEK293T viability, CellTiter-Glo luminescence, 16 h; series mostly up to 92.4 µM; activity change, negative = cytotoxicity: at the top concentration
Source text: National Center for Advancing Translational Sciences [NCATS]
NIH Chemical Genomics Center [NCGC]
U.S. Environmental Protection Agency [EPA]
National Institutes of Environmental Health Sciences [NIEHS]
National Toxicology Program [NTP]
U.S. Food and Drug Administration [FDA]
Estrogen receptor (ER), a nuclear hormone receptor, plays an important role in development, metabolic homeostasis and reproduction. Two subtypes of ER, ER-alpha and ER-beta, have similar expression patterns with some uniqueness in both types. Endocrine disrupting chemicals (EDCs) and their interactions with steroid hormone receptors like ER causes disruption of normal endocrine function. To identify the compounds that activate ER signaling, an ER beta-UAS-bla GripTite cell line (Life Technologies, Madison, WI, USA) containing a beta-lactamase reporter gene under the control of an UAS response element was used to screen Tox21 10K compound library. The cytotoxicity of the Tox21 compound library against the ER-beta-bla cell line was tested in parallel by measuring the cell viability using CellTiter-Glo assay in the same wells.
Tox21 Assay Protocol Summary:
ER-beta-UAS-bla HEK293T cells were dispensed at 2,000 cells/5 uL of assay medium containing 2% charcoal stripped FBS per well into black wall/clear-bottom 1536-well plates using a Multidrop Combi (ThermoFisher Scientific, Waltham, MA) dispenser. After the assay plates were incubated at a 37C and 5% CO2 for 6 hr, 23 nL of compounds dissolved in DMSO, positive controls or DMSO only was transferred to the assay plate by a Pintool station (Kalypsys, San Diego, CA). The plates were incubated at 37C and 5% CO2 for 16 hr. Then 1 uL of LiveBLAzerTM B/G FRET substrate was added using a BioRAPTR FRD (Flying Reagent Dispenser, Aurora Discovery, San Diego, CA) and then the plates were incubated at room temperature for 2 hours, and fluorescence intensity was measured by an Envision plate reader (PerkinElmer, Shelton, CT). For cell viability readout that measures cytotoxicity, 4 uL/well of CellTiter-Glo reagent was added into the assay plates using a FRD. After 30 min incubation at room temperature, the luminescence intensity in the plates was measured using a ViewLux (PerkinElmer) plate reader.
% is scaled to controls: 0 for no effect and ±100 for the full control effect; potency is read from the fitted curve at half-maximal effect.

Row | SMILES | activity change, negative = cytotoxicity | Potency
1 | OCc1ccccc1O | 5.78% [at 42.5 µM] (inactive) | –
2 | O=c1[nH]cnc2c1ncn2[C@@H]1O[C@H](CO)[C@@H](O)[C@H]1O | 7.38% [at 42.5 µM] (inactive) | –
3 | CCOC(=O)[C@H](CCc1ccccc1)N[C@@H](C)C(=O)N1Cc2cc(OC)c(OC)cc2C[C@H]1C(=O)O | -4.36% [at 42.5 µM] (inactive) | –
4 | C=CCc1cc(OC)c(O)c(C(=O)NCCO)c1 | 8.12% [at 42.5 µM] (inactive) | –
5 | C[C@@H]1CN(c2c(F)c(N)c3c(=O)c(C(=O)O)cn(C4CC4)c3c2F)C[C@H](C)N1 | 6.77% [at 19 µM] (inactive) | –
6 | CCc1nnc(NS(=O)(=O)c2ccc(N)cc2)s1 | 0.413% [at 42.5 µM] (inactive) | –
7 | CCCCCCCCc1ccc(S(=O)(=O)O)cc1 | – | 19.2 µM (active)
8 | O=C1N(c2ccccc2)c2ccccc2C1(Cc1ccncc1)Cc1ccncc1 | -0.587% [at 42.5 µM] (inactive) | –
9 | CCCS(=O)c1ccc2nc(NC(=O)OC)[nH]c2c1 (stereo not given) | -1.27% [at 42.5 µM] (inactive) | –
10 | C=O | 3.71% (inactive) | –
11 | CN(C)Cc1ccccc1 | 0.727% (inactive) | –
12 | Cc1onc(-c2ccccc2)c1C(=O)Cl | 3.67% [at 42.5 µM] (inactive) | –
13 | CCN(CC)C(=O)N(CC)CC | -0.443% (inactive) | –
14 | CN1C(=O)CC(c2ccccc2)C1=O (stereo not given) | 2.63% [at 42.5 µM] (inactive) | –
15 | CC(Oc1c(Cl)cccc1Cl)C1=NCCN1 (stereo not given) | -1.23% [at 42.5 µM] (inactive) | –
16 | O=C(O[C@@H](C(=O)O)[C@@H](OC(=O)c1ccccc1)C(=O)O)c1ccccc1 | 6.04% (inactive) | –
17 | O=C(O)c1cccc(Cl)c1Cl | -2.82% (inactive) | –
18 | CC(C)C(=O)OCC(C)(C)C(O)C(C)C (stereo not given) | 8.44% (inactive) | –
19 | C=CCCCCCCCCO | -0.869% (inactive) | –
20 | CCC1(C)NC(=O)NC1=O (stereo not given) | 2.78% (inactive) | –

Row | SMILES | activity change, negative = cytotoxicity | Potency
21 | COc1ccccc1OCC(O)COC(N)=O (stereo not given) | 0.837% [at 42.5 µM] (inactive) | –
22 | CCN(CCCc1ccccc1)CCCc1ccccc1 | – | 11.9 µM (active)
23 | C[C@@H]1CN(c2c(F)c(F)c3c(=O)c(C(=O)O)cn(C4CC4)c3c2F)C[C@H](C)N1 | -0.431% [at 19 µM] (inactive) | –
24 | CCCNC(C)C(=O)Nc1c(C)csc1C(=O)OC (stereo not given) | 1.52% [at 42.5 µM] (inactive) | –
25 | COc1cc(Cl)ccc1Cl | 8.1% (inactive) | –
26 | CC(C)OC(C)C | -0.294% (inactive) | –
27 | CC1=NN(c2cc(Cl)c(S(=O)(=O)O)cc2Cl)C(=O)C1N=Nc1ccc(S(=O)(=O)O)cc1 (stereo not given) | 0.429% (inactive) | –
28 | CN1[C@@H]2CC[C@H]1CC(OC(=O)c1c[nH]c3ccccc13)C2 (stereo not given in full) | -7.69% [at 42.5 µM] (inactive) | –
29 | Cc1ccc([N+](=O)[O-])cc1Cl | 8.49% (inactive) | –
30 | Cc1cc(NS(=O)(=O)c2ccc(N)cc2)nc(C)n1 | 8.72% [at 42.5 µM] (inactive) | –
31 | CN1CCN(c2c(F)cc3c(=O)c(C(=O)O)cn4c3c2SCC4)CC1 | -0.0947% [at 42.5 µM] (inactive) | –
32 | CC(C)=CCCC(C)CCOC=O (stereo not given) | 0.512% (inactive) | –
33 | CS(=O)(=O)c1ccc([C@@H](O)[C@@H](CF)NC(=O)C(Cl)Cl)cc1 | 4.83% [at 42.5 µM] (inactive) | –
34 | CCC(=O)c1ccc2c(c1)N(CCCN(C)C)c1ccccc1S2 | – | 29.8 µM (active)
35 | OCC(CBr)(CBr)CBr | -9.18% (inactive) | –
36 | CCCc1c2oc(C(=O)O)cc(=O)c2cc2c(=O)cc(C(=O)O)n(CC)c12 | -0.263% [at 42.5 µM] (inactive) | –
37 | Cc1nnc(SCC2=C(C(=O)O)N3C(=O)[C@@H](NC(=O)Cn4cnnn4)[C@H]3SC2)s1 | 11.6% [at 42.5 µM] (inactive) | –
38 | CC(=O)N(CC(O)CN(C(C)=O)c1c(I)c(C(=O)NCC(O)CO)c(I)c(C(=O)NCC(O)CO)c1I)c1c(I)c(C(=O)NCC(O)CO)c(I)c(C(=O)NCC(O)CO)c1I (stereo not given) | 2.74% [at 42.5 µM] (inactive) | –
39 | C=CCCC=C | -3.13% (inactive) | –
40 | Cc1c[nH]c(=S)[nH]c1=O | -0.984% (inactive) | –
